Measured values: PubChem BioAssay (NCATS)
Inconclusive results are not listed. Calls of active or inactive are those of the source. Unless noted, calls come from the whole dose curve; as a rule, active = well fitted curve in the direction sought with a large enough effect; inconclusive = small, poorly fitted or top-dose-only effect, or another doubt; inactive = no such curve, though single readings can be large; an effect the other way counts as inactive or inconclusive.

Tests used:
[1] = target: DNA repair nuclease/redox regulator APEX1 (Homo sapiens) (UniProt P27695); assay: qHTS Validation Assay for Inhibitors of the Human Apurinic/apyrimidinic Endonuclease 1 (APE1) (AID 1705;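 note: TAMRA fluorescence gain over two minutes as APE1 cuts a quenched THF abasic duplex; series mostly up to about 57 µM; % is set by controls: 0 for no effect and ±100 for the full control effect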)
How it was run: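 Activity read as rising fluorescence (598 nm emission, 525 nm excitation) from incision of a TAMRA/BHQ-2 duplex carrying a THF abasic site (50 nM). Compound and enzyme sat 15 min at RT before substrate start; signal change between first and third 60-s reads.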

[2] = target: Endonuclease 4 (Escherichia coli (strain K12)) (UniProt P0A6C1); assay: Counterscreen for APE1 Inhibitors: qHTS Validation Assay for Inhibitors of Endonuclease IV (AID 1708); note: % is set by controls: 0 for no effect and ±100 for the full control effect
How it was run: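 Enzyme (2 nM) + compound, 15 min RT; add 50 nM TAMRA/BHQ-2 THF-site dsDNA; kinetic read ex525/em598, 3 reads/60 s; activity = read 3 − read 1. Buffer Tris pH 7.5, 50 mM NaCl, 2 mM MgCl2, DTT, Tween-20.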

[3] = qHTS for differential inhibitors of proliferation of Plasmodium falciparum line 7G8 (AID 1815);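 note: potency is the fitted concentration of half-maximal effect; parasite growth measured after three days of incubation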
[4] = qHTS for differential inhibitors of proliferation of Plasmodium falciparum line GB4 (AID 1816); conditions: Potency: Plasmodium falciparum GB4 proliferation inhibition;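 note: potency is the fitted concentration of half-maximal effect; parasite growth measured after 72 h incubation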
[5] = qHTS for differential inhibitors of proliferation of Plasmodium falciparum line 3D7 (AID 1876); note: potency is the fitted concentration of half-maximal effect
[6] = qHTS for differential inhibitors of proliferation of Plasmodium falciparum line D10 (AID 1877);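 note: potency is the fitted concentration of half-maximal effect; parasites grown with compound for 72 h before DNA staining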
[7] = qHTS for differential inhibitors of proliferation of Plasmodium falciparum line W2 (AID 1883); conditions: Potency: Plasmodium falciparum W2 proliferation inhibition;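 note: potency is the fitted concentration of half-maximal effect; parasites grown with compound for 72 h before lysis and staining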
[8] = qHTS for differential inhibitors of proliferation of Plasmodium falciparum line HB3 (AID 1886); conditions: Potency: Plasmodium falciparum HB3 proliferation inhibition;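 note: potency is the fitted concentration of half-maximal effect; parasites grown with compound for 72 h before SYBR Green readout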
[9] = target: ATP-dependent DNA helicase Q1 (Homo sapiens) (UniProt P46063); assay: qHTS Validation Assay for Inhibitors of RecQ-Like Dna Helicase 1 (RECQ1) (AID 2353);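 note: plate controls were DMSO vehicle for no effect and enzyme-free control for full effect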
How it was run: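 RECQ1T1 50 nM; forked duplex (20 bp + 30-nt ss tails) 200 nM, ATP 2 mM final; pH 8.0, 2 mM MgCl2, 2.5 ug/ml poly(dI-dC); 15 min compound preincubation; discontinuous kinetic read over 2 h at RT.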

[10] = Quantitative high throughput screen for delayed death inhibitors of the malarial parasite plastid, 96 hour incubation (AID 488745); note: nearly all actives have a fitted effect of over 70% in size; note: potency is the fitted concentration of half-maximal effect
How it was run: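 Readout is firefly luciferase luminescence from an integrated reporter in P. falciparum; lower signal marks inhibited growth. Cultures at 2% hematocrit and 0.1% parasitemia were treated with compound across two generations (96 h, 37 C, 5% CO2).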

[11] = Quantitative high throughput screen for delayed death inhibitors of the malarial parasite plastid, 48 hour incubation (AID 488752); note: potency is the fitted concentration of half-maximal effect; nearly all actives have a fitted effect of over 65% in size
How it was run: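 First, compound was pinned into RPMI 1640 medium containing 0.5% Albumax. Next, reporter-parasite-infected erythrocytes were added to 2% hematocrit and 0.1% parasitemia. After 48 h at 37 C under 5% CO2, luciferase detection reagent was added and luminescence read.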

[12] = target: M-phase phosphoprotein 8 (Homo sapiens) (UniProt Q99549); assay: qHTS Validation Assay for Inhibitors for MPP8 Chromodomain Interactions with Methylated Histone Tails (AID 488949); note: nearly all actives have a fitted effect of over 55% in size; note: potency is the fitted concentration of half-maximal effect
How it was run: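 AlphaScreen proximity signal from streptavidin donor and Ni-chelate acceptor beads (10 ug/mL each) reported binding of MPP8 to trimethyl-K9 H3(1-18) peptide, both at 50 nM. The complex formed 30 min before a 30 min compound exposure at room temperature, in PBS pH 7.4.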

[13] = target: Transient receptor potential cation channel subfamily V member 1 (Homo sapiens) (UniProt Q8NER1); assay: HTS Assay for Compounds that Act as Enhancers of the Vanilloid Receptor 1 (AID 488979); note: 0% is about no effect
How it was run: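 TRPV1-expressing cells loaded with Fluo-8 calcium dye; compounds added and calcium influx read kinetically for 3 min (agonist phase), then capsaicin at EC20 added and read 2 min more for enhancement. Fluorescence ex 480/em 520 nm.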

[14] = target: Thyrotropin receptor (Homo sapiens) (UniProt P16473); assay: qHTS Assay for Antagonists of the Thyroid Stimulating Hormone Receptor (AID 488980); note: series mostly up to about 58 µM; 0% is about no effect
How it was run: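 Inhibition of cAMP raised by EC80 TSH (4 nM final) was read by HTRF, with lysate cAMP competing against cAMP-d2 for cryptate antibody after 30 min at room temperature. The cells were transfected HEK293 held in phosphodiesterase inhibitor RO 20-1724 at 70 uM.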

[15] = target: Galactokinase (Homo sapiens) (UniProt P51570); assay: qHTS Validation Assay for Inhibitors of Human Galactokinase (GALK) (AID 493189); note: 0% is about no effect
How it was run: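 Inhibition was measured as remaining ATP, detected by luciferase luminescence after a 1 h room-temperature reaction. Final conditions: 5 nM GALK, 100 uM galactose, 35 uM ATP, pH 8.0 HEPES buffer.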

[16] = Validation screen for small molecules that induce DNA re-replication in SW480 colon adenocarcinoma cells (AID 504364); note: 0% is about no effect
How it was run: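 Image-based qHTS: compounds were incubated with SW480 cells for 48 hr, nuclei stained with Hoechst, and per-nucleus fluorescence intensity scanned to flag cells with excess DNA content.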

[17] = Counterscreen for APE1 Inhibitors: Fluorescent Dye Displacement Validation Assay (AID 1707);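 note: plate controls were ThO with dsDNA and no compound for no effect and ThO without dsDNA for full effect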
How it was run: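 Reaction mixture of 250 nM Thiazole Orange and 50 nM double-stranded abasic-site DNA was dispensed, compounds were pin-transferred, and fluorescence was read at endpoint (480 nm ex, 540 nm em). Reduced fluorescence indicated dye displacement by DNA binding.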

[18] = target: RecQ-like DNA helicase BLM (Homo sapiens) (UniProt P54132); assay: qHTS Validation Assay for Inhibitors of Bloom's syndrome helicase (BLM) (AID 2364); note: potency is the fitted concentration of half-maximal effect
How it was run: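 BLM 50 nM in 25 mM Tris-HCl pH 8.0, 5 mM NaCl, 2 mM MgCl2, 1 mM DTT, 0.01% Tween-20, 2.5 ug/ml poly(dI-dC); 15 min cpd preinc, RT. Start: 200 nM forked DNA + 2 mM ATP (final). TAMRA read, 2 reads 2 h apart.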

[19] = Validation screen for small molecules that induce DNA re-replication in MCF 10A normal breast cells (AID 463097); note: 0% is about no effect; nearly all actives have a fitted effect of over 60% in size
How it was run: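 Read-out is Hoechst total nuclear intensity by fluorescence scanning imager, flagging increased high-DNA-content nuclei. Compounds were incubated with MCF 10A cells for 48 hr (37 C, 5% CO2) before 40 min staining.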

[20] = target: Thyrotropin-releasing hormone receptor (Homo sapiens) (UniProt P34981); assay: qHTS for Small Molecule Agonists and Allosteric Enhancers of Human TRH Receptor: Validation Screen for Agonists (AID 493127;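 active = calcium activation more than 3 SD above the typical response in the agonist read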;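 note: intracellular calcium rise by fluo-8 fluorescence before TRH EC20 addition; 0% is about no effect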); conditions: TRH receptor agonist cell assay; at 2 µM; active compounds read high
How it was run: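 Compounds are added by online pintool to dye-loaded TRHR cells while fluorescence is recorded every second. A rise in calcium signal during the agonist read marks activation; a later 10 nM TRH addition (EC20) serves the separate enhancer mode.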

[21] = Stat Signaling Pathway (AID 446; active = well fitted curve in either direction with a large enough effect, not every such curve was filed as active;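 note: ME-180 cervical cancer cells given 40 pM IL-6 alongside compound; SIE-controlled beta-lactamase reporter measured as 460/530 nm FRET emission ratio; % is set by controls: 0 for no effect and ±100 for the full control effect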)
How it was run: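 Normalization used AC90 stimulation (300 pM IL-6) and AC90 inhibition (125 nM pan-JAK inhibitor at 40 pM IL-6). The underlying signal is SIE-driven beta-lactamase in ME-180 cells after 5 h IL-6 exposure with compound.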

[22] = target: Glucocorticoid receptor (Homo sapiens) (UniProt P04150); assay: GR-GFP Redistribution (AID 450;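 active = compounds whose dose series gives a full or clear partial fitted curve of increased nuclear translocation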; note: potency is the fitted concentration of half-maximal effect); conditions: U2OS GR-GFP nuclear translocation, laser cytometry, 2 h
[23] = target: Glucocorticoid receptor (Homo sapiens) (UniProt P04150); assay: GR-EFC Redistribution (AID 451; calls by dose curve; note: potency is the fitted concentration of half-maximal effect); conditions: CHO-K1 GR-EFC translocation, beta-gal luminescence, 2 h
How it was run: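 CHO-K1 cells stably expressing nuclear-localized β-gal enzyme acceptor and GR fused C-terminally to the enzyme donor fragment; ligand-driven nuclear translocation restores β-gal by complementation. Compounds titrated up to 46 uM final, 2 h at 37 °C; luminescence read.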

[24] = target: 3',5'-cyclic-AMP phosphodiesterase 4B (Homo sapiens) (UniProt Q07343); assay: qHTS Assay for Inhibitors of PDE-IV (AID 607; active = well fitted activation curve with a large enough effect in the main read-out, with a control signal flat, not every such curve was filed as active; note: % of control where 0% means no effect)
How it was run: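 HEK293 ACTOne cells with CNG channel (1000/well), endogenous PDE4; membrane potential dye, compounds up to 22.9 uM final. Fluorescence Ex 535/Em 590; RO 20-1724 (100 uM final) as reference.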

[25] = target: Guanine nucleotide-binding protein G(i) subunit alpha-1 (Homo sapiens) (UniProt P63096); assay: qHTS Assay for Inhibitors of RGS12 GoLoco Motif Activity (Green Fluorophore) (AID 879);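 note: 0% = labeled peptide with Gαi1 and full inhibition = labeled peptide alone without protein; negative values mean loss of peptide binding seen as reduced polarization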
How it was run: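 A drop in FITC polarization marked displacement of the FITC-tagged RGS12 GoLoco peptide (10 nM) from Gαi1 (50 nM). Compounds were incubated 10 min at room temperature in Tris pH 7.5 buffer containing 150 mM NaCl, 0.1 mM GDP and 0.05% NP40; unlabeled peptide titration served as control.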

[26] = target: Cytochrome P450 3A4 (Homo sapiens) (UniProt P08684); assay: qHTS Assay for Activators of Cytochrome P450 3A4 (AID 885); note: nearly all actives have a fitted effect of over 65% in size
How it was run: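 Human CYP3A4 dealkylates Luciferin-PPXE to luciferin, which luciferase detection converts to light. Substrate was at its KM (25uM), buffer 200mM KPO4, reaction 60 min at RT.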

[27] = qHTS Assay for Identification of Small Molecule Antagonists for Thrombopoietin (TPO) Signaling Pathway (AID 918); conditions: TPO-dependent cell signaling reporter, antagonist mode; note: potency is the fitted concentration of half-maximal effect; nearly all actives have a fitted effect of over 60% in size
How it was run: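 Inhibitors of TPO signaling are sought by stimulating IL-3-starved murine Ba/F3 cells (human TPO receptor, Glycoprotein IIb-driven luciferase) with TPO at its EC50 of 26 pM alongside compound. After 24 hrs at 37 C, reporter luminescence is measured.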

[28] = target: Pyruvate kinase (Leishmania mexicana) (UniProt Q27686); assay: qHTS Validation Assay for Inhibitors of Leishmania Mexicana Pyruvate Kinase (AID 945);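 note: 0% = DMSO only neutral control wells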
How it was run: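 Luminescent ATP detection (PKLight) after a 1 h room-temperature reaction of 0.2 nM LmPYK E451W mutant with 0.5 mM PEP and 0.1 mM ADP at pH 7.2. Activity is normalized to DMSO-only control wells.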

[29] = target: Pyruvate kinase PKM (Homo sapiens) (UniProt P14618); assay: qHTS Assay for Activators of Human Muscle Pyruvate Kinase (AID 954; active = well fitted curve in the direction sought with a large enough effect, not every such curve was filed as active;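 note: 0% = uninhibited enzyme and -100% = no enzyme or full thiadiazolimine inhibition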)
How it was run: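 Compound pinned into substrate mix (0.5 mM PEP, 0.1 mM ADP), then 0.1 nM PKM2 added; 1 h, RT. Stop/detection luciferase reagent added, luminescence read. Normalized to no-inhibition and no-enzyme or reference-inhibitor controls.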

[30] = target: Alpha-galactosidase A (Homo sapiens) (UniProt P06280); assay: Counterscreen for Glucocerebrosidase Inhibitors: qHTS Assay for Human alpha-Galactosidase at pH 4.5 (AID 992); note: 0% is about no effect
How it was run: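 Steps: enzyme (2 nM final), then compound across 0.7 nM to 77 uM, then 80 uM fluorogenic galactopyranoside substrate; incubate 20 min at room temperature; quench at pH 10; measure fluorescence at 365/440 nm.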

[31] = target: alpha-glucosidase (Oryza sativa, rice) (UniProt Q653V4); assay: Counterscreen for Glucocerebrosidase Inhibitors: qHTS Assay for Rice alpha-Glucosidase at pH 5.0 (AID 997);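 note: 0% = full activity with enzyme and -100% = basal without enzyme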
How it was run: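 Endpoint fluorogenic assay at pH 5.0: compounds (0.7 nM to 77 uM) titrated against 4 nM rice enzyme and 400 uM 4-MU-alpha-glucoside for 20 min at room temperature; NaOH/glycine stop, read ex 365/em 440 nm, Hill-fitted AC50.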

[32] = target: Voltage-gated inwardly rectifying potassium channel KCNH2 (Homo sapiens) (UniProt Q12809); assay: qHTS Assay for Small Molecule Inhibitors of the Human hERG Channel Activity (AID 588834);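 note: lower thallium flux fluorescence means stronger hERG block; nearly all actives have a fitted effect of over 50% in size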; note: potency is the fitted concentration of half-maximal effect
How it was run: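 hERG block measured as reduced thallium-dye (FluxOR) fluorescence after stimulation buffer addition, read over 2 min. Cells were hERG-BacMam-transduced U2OS exposed to compound ~10 min […]; concentration-response fitted with Hill equation for AC50.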

[33] = qHTS for differential inhibitors of proliferation of Plasmodium falciparum line Dd2 (AID 1882); conditions: Potency: Plasmodium falciparum Dd2 proliferation inhibition;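 note: series mostly up to about 29 µM; plate controls were DMSO vehicle for no effect and 0.29 µM artemisinin for full effect; nearly all actives have a fitted effect of over 65% in size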
How it was run: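 SYBR Green DNA fluorescence (ex 485, em 535 nm) after overnight lysis quantifies parasite growth; compound exposure lasted 72 h at 37 C on infected red cells at 2.5% hematocrit, 0.3% parasitemia (final). Artemisinin 0.29 uM and vehicle wells define normalization.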

[34] = target: Ferritin light chain (Equus caballus) (UniProt P02791); assay: qHTS Validation Assay for Identification of Novel General Anesthetics (AID 2323); note: series mostly up to about 77 µM; % is set by controls: 0 for no effect and ±100 for the full control effect
How it was run: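 Competitive displacement of the profluorescent anesthetic 1-AMA (50% saturated, PBS) from 10 uM apoferritin, 10 min, room temperature. Activity is normalized 380/535 nm fluorescence; concentration-response fitted with a four-parameter Hill equation.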

Sequence of M-phase phosphoprotein 8 (Homo sapiens) (Q99549 whole entry, looked up): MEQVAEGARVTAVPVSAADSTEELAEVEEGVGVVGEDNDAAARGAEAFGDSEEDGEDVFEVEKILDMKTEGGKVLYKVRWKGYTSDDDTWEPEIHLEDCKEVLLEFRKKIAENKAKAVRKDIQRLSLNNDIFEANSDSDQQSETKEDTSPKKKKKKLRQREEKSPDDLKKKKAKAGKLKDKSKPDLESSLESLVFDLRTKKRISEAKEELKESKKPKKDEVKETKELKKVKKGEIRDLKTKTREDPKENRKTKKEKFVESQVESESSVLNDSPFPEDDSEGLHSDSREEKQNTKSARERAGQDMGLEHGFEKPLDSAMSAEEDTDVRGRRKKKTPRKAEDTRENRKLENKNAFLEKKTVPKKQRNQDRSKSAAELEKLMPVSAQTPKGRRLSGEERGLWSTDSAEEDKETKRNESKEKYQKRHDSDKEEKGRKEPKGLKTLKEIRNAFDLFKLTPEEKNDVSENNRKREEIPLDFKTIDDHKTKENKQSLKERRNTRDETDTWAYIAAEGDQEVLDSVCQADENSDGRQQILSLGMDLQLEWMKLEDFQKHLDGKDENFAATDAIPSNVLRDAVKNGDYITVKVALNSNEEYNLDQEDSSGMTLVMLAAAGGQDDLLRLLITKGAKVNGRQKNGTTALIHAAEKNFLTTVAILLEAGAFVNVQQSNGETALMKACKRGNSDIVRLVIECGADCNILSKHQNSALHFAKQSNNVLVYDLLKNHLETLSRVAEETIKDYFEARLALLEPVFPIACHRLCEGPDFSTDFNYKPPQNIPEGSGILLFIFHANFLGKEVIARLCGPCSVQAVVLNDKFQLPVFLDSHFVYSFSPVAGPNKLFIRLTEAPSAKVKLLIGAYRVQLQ
Sequence of Thyrotropin receptor (Homo sapiens) (P16473 whole entry, looked up): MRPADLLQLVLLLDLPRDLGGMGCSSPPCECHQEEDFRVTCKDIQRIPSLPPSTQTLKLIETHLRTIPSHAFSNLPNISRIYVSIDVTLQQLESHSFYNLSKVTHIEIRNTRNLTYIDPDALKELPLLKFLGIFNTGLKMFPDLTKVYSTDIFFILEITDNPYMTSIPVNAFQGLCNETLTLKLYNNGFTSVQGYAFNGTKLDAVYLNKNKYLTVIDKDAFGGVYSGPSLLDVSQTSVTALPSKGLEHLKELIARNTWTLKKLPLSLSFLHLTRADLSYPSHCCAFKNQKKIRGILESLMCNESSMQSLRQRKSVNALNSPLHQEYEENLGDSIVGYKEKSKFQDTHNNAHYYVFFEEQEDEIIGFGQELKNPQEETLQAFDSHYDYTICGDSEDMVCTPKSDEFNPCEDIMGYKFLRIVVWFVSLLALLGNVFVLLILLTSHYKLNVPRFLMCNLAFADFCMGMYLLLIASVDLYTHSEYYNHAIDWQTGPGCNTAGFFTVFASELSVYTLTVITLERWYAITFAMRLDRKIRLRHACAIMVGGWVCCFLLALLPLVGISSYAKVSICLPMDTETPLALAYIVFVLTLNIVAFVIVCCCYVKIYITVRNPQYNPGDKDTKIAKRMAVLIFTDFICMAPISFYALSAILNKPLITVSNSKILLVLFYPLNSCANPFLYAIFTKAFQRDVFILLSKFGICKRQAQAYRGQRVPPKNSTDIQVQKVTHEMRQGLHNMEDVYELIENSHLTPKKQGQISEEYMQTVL
Sequence of Galactokinase (Homo sapiens) (P51570 whole entry, looked up): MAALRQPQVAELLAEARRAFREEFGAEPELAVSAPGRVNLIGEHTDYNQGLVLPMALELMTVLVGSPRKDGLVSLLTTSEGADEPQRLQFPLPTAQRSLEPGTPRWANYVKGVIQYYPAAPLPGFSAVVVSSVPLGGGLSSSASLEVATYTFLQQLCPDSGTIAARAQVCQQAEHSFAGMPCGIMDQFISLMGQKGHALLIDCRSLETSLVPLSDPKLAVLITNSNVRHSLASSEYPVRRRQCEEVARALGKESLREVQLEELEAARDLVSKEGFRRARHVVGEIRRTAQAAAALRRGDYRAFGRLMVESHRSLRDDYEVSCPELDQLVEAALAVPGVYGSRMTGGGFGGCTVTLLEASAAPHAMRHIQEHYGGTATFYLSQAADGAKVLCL
Sequence of Transient receptor potential cation channel subfamily V member 1 (Homo sapiens) (Q8NER1 whole entry, looked up): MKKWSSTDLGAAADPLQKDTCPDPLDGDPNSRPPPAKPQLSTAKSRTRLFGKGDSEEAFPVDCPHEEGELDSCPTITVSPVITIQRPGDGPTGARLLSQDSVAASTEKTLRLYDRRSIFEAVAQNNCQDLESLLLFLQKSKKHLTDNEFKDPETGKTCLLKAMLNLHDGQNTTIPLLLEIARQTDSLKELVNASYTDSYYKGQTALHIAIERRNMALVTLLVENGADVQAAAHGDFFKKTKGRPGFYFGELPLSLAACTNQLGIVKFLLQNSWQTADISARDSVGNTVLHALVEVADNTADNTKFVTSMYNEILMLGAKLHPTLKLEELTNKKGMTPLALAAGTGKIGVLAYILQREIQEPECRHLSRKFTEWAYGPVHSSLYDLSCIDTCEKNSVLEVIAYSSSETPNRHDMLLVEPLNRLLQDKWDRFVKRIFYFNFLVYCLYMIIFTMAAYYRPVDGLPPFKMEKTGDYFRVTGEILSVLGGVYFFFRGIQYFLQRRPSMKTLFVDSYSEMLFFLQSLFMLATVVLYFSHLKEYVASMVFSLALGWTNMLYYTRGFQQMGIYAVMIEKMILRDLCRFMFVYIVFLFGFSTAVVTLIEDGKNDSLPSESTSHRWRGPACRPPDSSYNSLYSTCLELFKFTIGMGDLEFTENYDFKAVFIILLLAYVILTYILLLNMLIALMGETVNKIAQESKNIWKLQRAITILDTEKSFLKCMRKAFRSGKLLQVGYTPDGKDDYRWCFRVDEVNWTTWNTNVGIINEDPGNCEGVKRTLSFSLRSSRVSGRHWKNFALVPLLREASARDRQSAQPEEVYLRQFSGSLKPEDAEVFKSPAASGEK
Sequence of DNA repair nuclease/redox regulator APEX1 (Homo sapiens) (P27695 whole entry, looked up): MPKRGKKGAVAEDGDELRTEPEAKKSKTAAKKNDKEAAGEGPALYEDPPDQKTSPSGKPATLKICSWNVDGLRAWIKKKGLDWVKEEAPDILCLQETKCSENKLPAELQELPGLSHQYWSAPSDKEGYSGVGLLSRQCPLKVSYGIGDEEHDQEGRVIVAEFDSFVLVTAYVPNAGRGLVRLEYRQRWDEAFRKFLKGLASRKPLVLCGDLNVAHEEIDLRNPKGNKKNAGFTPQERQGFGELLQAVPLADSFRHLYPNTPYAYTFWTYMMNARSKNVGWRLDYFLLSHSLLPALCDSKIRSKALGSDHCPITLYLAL
Sequence of ATP-dependent DNA helicase Q1 (Homo sapiens) (P46063 whole entry, looked up): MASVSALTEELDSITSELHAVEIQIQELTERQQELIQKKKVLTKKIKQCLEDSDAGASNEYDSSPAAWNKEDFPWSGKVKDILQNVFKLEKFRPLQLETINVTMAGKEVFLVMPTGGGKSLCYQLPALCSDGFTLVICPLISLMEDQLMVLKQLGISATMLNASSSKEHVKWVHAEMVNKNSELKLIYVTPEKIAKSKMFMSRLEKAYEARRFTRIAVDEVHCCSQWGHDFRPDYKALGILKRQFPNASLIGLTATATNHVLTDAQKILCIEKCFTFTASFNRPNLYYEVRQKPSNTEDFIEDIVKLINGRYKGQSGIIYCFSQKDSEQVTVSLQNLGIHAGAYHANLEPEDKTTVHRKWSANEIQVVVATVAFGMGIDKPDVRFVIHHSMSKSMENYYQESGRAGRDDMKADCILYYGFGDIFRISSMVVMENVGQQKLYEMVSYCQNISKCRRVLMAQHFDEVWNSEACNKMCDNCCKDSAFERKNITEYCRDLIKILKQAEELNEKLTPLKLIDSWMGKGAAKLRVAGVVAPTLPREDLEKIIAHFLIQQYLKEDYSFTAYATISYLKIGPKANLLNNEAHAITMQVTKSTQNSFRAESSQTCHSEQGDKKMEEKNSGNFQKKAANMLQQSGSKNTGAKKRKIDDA
Sequence of Thyrotropin-releasing hormone receptor (Homo sapiens) (P34981 whole entry, looked up): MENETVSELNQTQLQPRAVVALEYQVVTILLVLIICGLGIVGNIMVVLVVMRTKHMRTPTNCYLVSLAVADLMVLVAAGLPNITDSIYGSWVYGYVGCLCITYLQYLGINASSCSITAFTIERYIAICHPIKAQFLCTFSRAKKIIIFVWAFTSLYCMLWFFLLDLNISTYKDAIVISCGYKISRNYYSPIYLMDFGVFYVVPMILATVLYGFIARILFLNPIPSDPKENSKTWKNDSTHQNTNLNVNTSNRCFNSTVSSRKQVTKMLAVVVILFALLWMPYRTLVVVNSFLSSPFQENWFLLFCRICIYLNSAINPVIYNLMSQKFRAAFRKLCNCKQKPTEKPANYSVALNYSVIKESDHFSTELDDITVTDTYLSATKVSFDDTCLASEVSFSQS
Sequence of Glucocorticoid receptor (Homo sapiens) (P04150 whole entry, looked up, the tested form may be a part): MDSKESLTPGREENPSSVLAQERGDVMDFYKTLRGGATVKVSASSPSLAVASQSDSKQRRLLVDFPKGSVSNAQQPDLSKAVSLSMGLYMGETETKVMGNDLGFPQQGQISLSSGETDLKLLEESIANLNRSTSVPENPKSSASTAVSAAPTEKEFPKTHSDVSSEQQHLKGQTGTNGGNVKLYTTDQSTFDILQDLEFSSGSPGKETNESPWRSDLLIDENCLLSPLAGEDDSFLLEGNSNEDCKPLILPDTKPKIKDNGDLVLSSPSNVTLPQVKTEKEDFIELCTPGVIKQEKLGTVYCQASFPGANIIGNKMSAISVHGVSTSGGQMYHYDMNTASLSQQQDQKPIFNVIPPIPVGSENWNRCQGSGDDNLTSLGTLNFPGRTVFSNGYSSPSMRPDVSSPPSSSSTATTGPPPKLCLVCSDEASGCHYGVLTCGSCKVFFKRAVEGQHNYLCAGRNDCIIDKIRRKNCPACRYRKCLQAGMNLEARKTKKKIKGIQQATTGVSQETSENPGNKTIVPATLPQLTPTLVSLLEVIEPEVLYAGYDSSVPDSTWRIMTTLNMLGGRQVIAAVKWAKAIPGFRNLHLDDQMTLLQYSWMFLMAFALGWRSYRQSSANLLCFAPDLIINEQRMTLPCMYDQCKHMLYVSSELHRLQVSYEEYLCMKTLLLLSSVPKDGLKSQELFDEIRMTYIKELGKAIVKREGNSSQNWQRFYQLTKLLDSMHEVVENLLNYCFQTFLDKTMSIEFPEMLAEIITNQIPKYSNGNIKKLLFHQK

CC(=O)O[C@]1(C(C)=O)CC[C@H]2C3C=C(Cl)C4=CC(=O)[C@@H]5C[C@H]5[C@]4(C)C3CC[C@@]21C (some centres undefined)
active: Potency [3] 12.6 µM | Potency [4] 10 µM | Potency [5] 8.91 µM | Potency [6] 14.1 µM | Potency [7] 8.91 µM | Potency [8] 12.6 µM | Potency [11] 9.28 µM
inactive: Potency [1] | Potency [2] | outcome [9] | Potency [10] | Potency [12] | outcome [13] | outcome [14] | outcome [15] | Potency [16]

N#CC(Cc1ccc(O)c(O)c1)C(=O)N1CCc2ccccc21 (centres undefined)
active: Potency [4] 7.08 µM | Potency [5] 3.55 µM | Potency [7] 3.55 µM | Potency [18] 25.1 µM | Potency [12] 17.8 µM
inactive: Potency [1] | outcome [17] | Potency [2] | outcome [9] | Potency [19] | outcome [13] | outcome [14] | activation [20] 3.94% | outcome [15]

N#Cc1c(-c2ccccc2)no[n+]1[O-]
active: Potency [27] 3.98 µM | Potency [3] 10 µM | Potency [4] 12.6 µM | Potency [6] 14.1 µM | Potency [7] 10 µM | Potency [8] 11.2 µM | Potency [32] 5.01 µM
inactive: outcome [21] | Potency [22] > 46 µM | Potency [23] > 46 µM | Potency [24] | Potency [25] | outcome [26] | outcome [28] | outcome [29] | outcome [30] | outcome [31] | Potency [1] | outcome [17] | outcome [9] | Potency [12] | outcome [13] | outcome [14] | activation [20] 0.688% | outcome [15]

Nc1nc(Cl)nc2c1ncn2[C@@H]1O[C@H](CO)[C@H](O)[C@H]1O
active: Potency [4] 11.2 µM | Potency [5] 7.08 µM | Potency [10] 5.22 µM
inactive: outcome [17] | Potency [2] | Potency [33] | outcome [34] | outcome [9] | outcome [13] | outcome [14] | activation [20] 1.31% | outcome [15] | Potency [16] | Potency [32]
